According to the supplement of paper PMC11417369:
Whole data set: some 25,000 sequences, median “ln(normalized median fluorescence intensity)” near 9.7, cut for the highest 2% near 11. For the sample, the highest values were picked, then their nearest neighbours and some sequences at random.

What follows are sequences tested on PfAP2-HC AP2 domain (GST-tagged) (assay: gcPBM binding intensity (ln(normalized median fluorescence intensity)); higher = stronger DNA binding).
In short: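 Binding of GST-tagged P. falciparum DNA-binding domains, expressed in E. coli and used at about 25 μg on average, was carried out for 1 h in 1× PBS containing 1% milk, 0.2 mg/ml BSA, 0.5% salmon testes DNA and 0.03% Triton X-100. The target was an Agilent 4 × 180k array of primer-extended double-stranded 36-bp intergenic genomic probes plus negative controls, read with Alexa488 anti-GST antibody at 488 nm. Binding intensity is the highest Masliner-normalised natural-log median intensity across replicate spots of either probe orientation.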

Sequence	gcPBM binding intensity (ln)
TCATAGTATAGACACACACACACACGCATATAAATA [CACACA_site6915]	10.5
ATATTGTAAGTAAAATGTAATAAATATAATAAAATA [CACACA_negctrl_site697]	9.76
TACAAACAAACACATAGCAATATATGTTATCAAAAA [XGTACX_negctrl_site1]	9.81
TTATATTATAGACACACACACAAAAAAAAAAAAAAA [CACACA_site3816]	10.1
AAAGAACAAATAAAACATAAAATAATATATATAGAT [CACACA_negctrl_site1764]	10.1
ATATTTTTTTATAAATGTACAAAAATAATATTGCAT [XGTACX_site7399]	9.48
TTTTTTTTGTGTTCAAGTACAAAATTTTAAAGGTCA [XGTACX_site4011]	9.26
ATCTTATATTATCACACACACACGCACAAAACAGAA [CACACA_site1463]	10.3
TATAGACAAACACATACATGCATACATACATACATA [TGCATGCA_site273]	9.75
TATAGATACCTATACACACACACACGGACATATATA [CACACA_site7585]	10.8
ATATAATGACAAGTATAAGTATCACAAAGAAATAAA [CACACA_negctrl_site1403]	9.79
TTTTACATATATATATGTACGAAAATGAAAAGGTCA [XGTACX_site5576]	9.59
AATACATACGGACACACACACACATATATATATATA [CACACA_site5884]	11.6
ATAATCCACAAGCACACACACACACCCATATATATA [CACACA_site1268]	10.6
GTAAAAAAAGAGCACACACACAAAAACACCCACAAA [CACACA_site1292]	10.9
TGTTAATTATAAATTTGTACTTATTTTTACAAAATA [XGTACX_site6598]	9.48
ATTAAATACATTAACACACACACAAATAAATACATA [CACACA_site5583]	10.4
GTAGACTGAAACCACACACACATATATAAATATATT [CACACA_site6433]	10.4
CTTATATTAAAACACACACACGCACAAAACAGAAAT [CACACA_site1462]	11
GAATATAAACATATTACACACATCTATCTGTACATT [CACACA_site5114]	9.97
CATACACCCATACATACACACATACATATATATATA [CACACA_site8591]	9.98
AAAATTTAATATAATGCACACATAAAAAAAAATTCA [CACACA_site8640]	9.77
ATACCTATTTGATGAGTGCATTATCCAATATATGTA	9.59
AAACGTACATAATACACACACATGTATACATATAAA [CACACA_site2048]	10.2
